Laboratory results from PubChem BioAssay AID1458 (National Center for Advancing Translational Sciences (NCATS), 2008).
Out of some 210,000 compounds screened, about 5,900 (2.8%) were called active. Another 5% or so got no clear call; they are omitted. Calls follow the shape of the dose curve; as a rule, active = well fitted activation curve with a large enough effect; inconclusive = small, poorly fitted or top-dose-only effect; inactive = no such curve, though single readings can be large or run the other way. What follows is part of a selection rich in actives, with near analogues and random picks from the rest.

Test: qHTS Assay for Enhancers of SMN2 Splice Variant Expression; also: nearly all actives have a fitted effect of over 55% in size
Settings: HEK293 SMN2-luciferase splicing reporter, luminescence, 30-36 h; series mostly up to 46.1 µM
In short: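 HEK293 cells carry an SMN2 […]–luciferase reporter in which exon 7 inclusion puts luciferase in frame. Cells were plated 10-12 h before compound addition, then incubated 30-36 h at 37C. ONE-Glo luminescence was read; sodium butyrate at 4.5 mM final served as control.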
Potency is read from the fitted curve at half-maximal effect.

Potency, active:
O=C(/C=C/c1cnc2ccccc2n1)NC1CCCCCC1 11.2 µM
Cc1csc(-c2coc3cc(O[C@@H]4O[C@H](CO)[C@@H](O)[C@@H](O)[C@H]4O)ccc3c2=O)n1 20 µM
COc1ccc(NC(=O)c2ccc(OC)cc2)cc1 11.2 µM
Cc1noc(C)c1/C=N/Nc1ccc2ccccc2n1 14.1 µM
CCC(=O)NC(=Nc1nc2ccccc2s1)NC(=O)CC 10 µM
Cc1cc(NC(=O)CCC2COc3ccccc3O2)no1 (centres undefined) 12.6 µM
CCOC(=O)c1c(C)[nH]c(C(=O)NCc2ccccc2OC)c1C 10 µM

Potency, inactive:
CC(C)c1ccc2oc(-c3cc(NC(=O)c4cccs4)ccc3Cl)nc2c1
COc1cc(OC)c(C2C=C(C(=O)O)Nc3ncnn32)cc1OC (centres undefined)
Cc1ccc(-n2ncc3c(=O)n(Cc4cccc(C(F)(F)F)c4)cnc32)cc1C
FC(F)(F)c1cc(Nc2nc3ccccc3c3nncn23)ccc1Cl
NC1=NC(c2cc(F)cc(F)c2)n2c(nc3ccccc32)N1 (centres undefined)
CCOc1ccc(Nc2oc(/C=C/c3ccc(F)cc3)nc2C#N)cc1
Brc1ccc2c(c1)NC(c1cccnc1)=NC(c1ccccc1)=N2
COc1ccccc1NC(=O)C1=C(C)NC(=O)NC1c1ccc(C)s1 (centres undefined)
O=C(Nc1nnc(CCc2ccccc2)s1)C1CCCO1 (centres undefined)
COc1ccc(N2CCN(C(=O)C3CCCN(C(=O)c4cc5sccc5n4C)C3)CC2)cc1 (centres undefined)
Cc1occc1C(=O)Nc1nnc(C2CCCCC2)s1
COc1ccc2c(c1)c(=O)c(C(=O)c1ccccc1)cn2CC(=O)Nc1ccc2c(c1)OCCO2
CCCOc1cc(C)c(S(=O)(=O)n2nnc3ccccc32)cc1C
C/C(=N\NC(=O)COc1c(C)cccc1C)c1cccs1
Cc1cc(NC(=O)c2cnn3cccnc23)n(-c2ccccc2)n1
COc1ccc(-c2nn(-c3ccccc3)cc2/C=C\C(=O)Nc2ccc(C(=O)O)cc2)cc1
O=C(Nc1nc2ccc(S(=O)(=O)N3CCCC3)cc2s1)C1CCCO1 (centres undefined)
CCOc1ccccc1NC(=O)c1ccc2c(c1)CCN2S(=O)(=O)c1ccc(C)cc1
CN1c2ccccc2-c2nc3ccccc3n2C1c1ccco1 (centres undefined)
CCOC(=O)c1c(NC(=O)c2cc(CC)on2)sc(C(C)=O)c1C
CCOC(=O)N1CCc2c(sc3c2c(=O)n(Cc2ccccc2)c(=O)n3CC(=O)Nc2cccc(C)c2)C1
COc1cc(C(=O)N(Cc2ccc(C(C)C)cc2)C2CCS(=O)(=O)C2)cc(OC)c1OC (centres undefined)
